Source: PubChem BioAssay (Tox21)
Inconclusive results are not listed. The source holds several records for some structures; these can differ, active in one and inactive in another. Activity calls are given as the source filed them. Unless noted, calls come from the whole dose curve; as a rule, active = well fitted curve in the direction sought with a large enough effect in the repeat runs; inconclusive = weak or mixed curves; inactive = no such curve, though single readings can be large; an effect the other way counts as inactive or inconclusive.

Experiments:
[1] = qHTS assay to identify small molecule antagonists of the glucocorticoid receptor (GR) signaling pathway - cell viability counter screen (AID 720693); note: nearly all actives have a fitted effect of over 55% in size
[2] = qHTS assay for identifying genotoxic compounds that show differential cytotoxicity against isogenic chicken DT40 cell lines with known DNA damage response pathways - Rev3 mutant cell line (AID 743014); note: nearly all actives have a fitted effect of over 55% in size; note: potency is the fitted concentration of half-maximal effect
[3] = qHTS assay for identifying genotoxic compounds that show differential cytotoxicity against isogenic chicken DT40 cell lines with known DNA damage response pathways - Rad54/Ku70 mutant cell line (AID 743015); note: nearly all actives have a fitted effect of over 60% in size; note: potency is the fitted concentration of half-maximal effect
[4] = qHTS assay to identify small molecule antagonists of the androgen receptor (AR) signaling pathway - cell viability counter screen (AID 743033; note: nearly all actives have a fitted effect of over 45% in size)
[5] = qHTS assay to identify small molecule antagonists of the androgen receptor (AR) signaling pathway using the MDA cell line - cell viability counter screen (AID 743041; note: nearly all actives have a fitted effect of over 45% in size)
Outline: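 Cells were plated at 3,000 per well and left 5 h. Compounds in DMSO were then pinned in, followed by R1881. After 16 h at 37C, CellTiter-Fluor fluorescence gave viability.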

[6] = qHTS assay to identify small molecule antagonists of the thyroid receptor (TR) signaling pathway - cell viability counter screen (AID 743064); note: nearly all actives have a fitted effect of over 50% in size
Outline: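 In-well cytotoxicity read by CellTiter-Fluor (30 min, 37 C) following 23.5 h exposure of GH3 cells bearing a TRE-luciferase sensor. Compounds were added alongside 1 nM (final) T3 to drive TR transactivation.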

[7] = qHTS assay to identify small molecule antagonists of the thyroid receptor (TR) signaling pathway (AID 743065); note: nearly all actives have a fitted effect of over 55% in size; note: potency is the fitted concentration of half-maximal effect
Outline: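 Antagonism measured as loss of luciferase signal in GH3 cells stably carrying a TRE-luciferase reporter, co-treated with compound and T3 (1 nM final) for 23.5 h at 37 C. Viability was read in the same well by CellTiter-Fluor.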

[8] = test system: thyroid hormone receptor (rat, GH3 cells); assay: qHTS assay to identify small molecule agonists of the thyroid receptor (TR) signaling pathway (AID 743066; calls by dose curve)
[9] = target: Estrogen receptor (Homo sapiens) (UniProt P03372); assay: qHTS assay to identify small molecule antagonists of the estrogen receptor alpha (ER-alpha) signaling pathway (AID 743069; active = well fitted curve in the direction sought with a large enough effect in the signal ratio in the repeat runs, not every such curve was filed as active; the % refers to the signal ratio)
Outline: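 ER-alpha-UAS-bla GripTite HEK293 line; 2% charcoal-stripped FBS overnight; plated, 4 hr 37C/5% CO2; cpd in DMSO + 17beta-estradiol, 18 hr 37C; LiveBLAzer B/G FRET substrate 2 hr RT; fluorescence intensity.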

[10] = target: Estrogen receptor (Homo sapiens) (UniProt P03372); assay: qHTS assay to identify small molecule agonists of the estrogen receptor alpha (ER-alpha) signaling pathway (AID 743075; calls by dose curve;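 note: HEK293 GripTite cells with ER-alpha and UAS-driven beta-lactamase reporter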; note: potency is the fitted concentration of half-maximal effect)
[11] = target: Estrogen receptor (Homo sapiens) (UniProt P03372); assay: qHTS assay to identify small molecule agonists of the estrogen receptor alpha (ER-alpha) signaling pathway using the BG1 cell line (AID 743079); conditions: BG1Luc4E2 cells, ERE-luciferase agonist, 22 h; activation: at 70.3 µM (top of the series); note: nearly all actives have a fitted effect of over 20% in size; note: potency is the fitted concentration of half-maximal effect
[12] = qHTS assay to identify small molecule antagonists of the estrogen receptor alpha (ER-alpha) signaling pathway using the BG1 cell line (AID 743080; calls by dose curve;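 note: BG1 cells stimulated with 17beta-estradiol alongside compound; nearly all actives have a fitted effect of over 25% in size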)
Outline: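 Readout is ONE-Glo luminescence, taken 30 min at room temperature after reagent addition, preceded by a CellTiter-Fluor viability read; BG1-Luc-4E2 cells had received compound and 17beta-estradiol for 21.5 h at 37 C.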

[13] = qHTS assay to identify small molecule antagonists of the estrogen receptor alpha (ER-alpha) signaling pathway using the BG1 cell line - cell viability counter screen (AID 743081);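 note: compound given together with 17beta-estradiol as the ER stimulus; nearly all actives have a fitted effect of over 45% in size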
[14] = qHTS assay to identify small molecule antagonists of the estrogen receptor alpha (ER-alpha) signaling pathway - cell viability counter screen (AID 743074; calls by dose curve;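 note: HEK293 cells carrying ER-alpha-UAS-bla reporter stimulated with 17beta-estradiol; nearly all actives have a fitted effect of over 45% in size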)
Aromatase (Homo sapiens) = Aromatase (Homo sapiens) (UniProt P11511); assay: qHTS assay to identify aromatase inhibitors (AID 743083); note: nearly all actives have a fitted effect of over 55% in size; note: potency is the fitted concentration of half-maximal effect
[15] = target: Androgen receptor (Homo sapiens) (UniProt P10275); assay: qHTS assay to identify small molecule antagonists of the androgen receptor (AR) signaling pathway (AID 743035; active = well fitted inhibition curve with a large enough effect in the signal ratio in the repeat runs, not every such curve was filed as active; the % refers to the signal ratio)
Outline: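 Fluorescence from a beta-lactamase FRET substrate (LiveBLAzer B/G, 2 h, room temperature) measured inhibition of R1881-stimulated signaling in GeneBLAzer AR-UAS-bla HEK293 cells exposed to compound for 16 h at 37C.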

[16] = target: Androgen receptor (Homo sapiens) (UniProt P10275); assay: qHTS assay to identify small molecule agonists of the androgen receptor (AR) signaling pathway (AID 743036; active = well fitted activation curve with a large enough effect in the signal ratio in the repeat runs, with a control signal flat, not every such curve was filed as active; the % refers to the signal ratio)
Outline: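 Activation was read as beta-lactamase FRET signal from LiveBLAzer B/G substrate, added for 2 h at room temperature. Before that, GeneBLAzer AR-UAS-bla GripTite (HEK293) cells had 16 h compound exposure at 37C.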

[17] = target: Androgen receptor (Homo sapiens) (UniProt P10275); assay: qHTS assay to identify small molecule agonists of the androgen receptor (AR) signaling pathway using the MDA cell line (AID 743040; note: nearly all actives have a fitted effect of over 20% in size)
Outline: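 Cells plated, 5 h at 37C/0% CO2; compound or DMSO pinned; 16 h at 37C; ONE-Glo added; luminescence measured after 30 min at room temperature. Reporter line: MDA-kb2 with MMTV-luciferase responsive to AR and GR.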

[18] = target: Androgen receptor (Homo sapiens) (UniProt P10275); assay: qHTS assay to identify small molecule antagonists of the androgen receptor (AR) signaling pathway using the MDA cell line (AID 743042; note: nearly all actives have a fitted effect of over 55% in size)
Outline: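 Antagonist mode: compounds plus R1881 agonist added to MDA-kb2 AR-luc cells, incubated 16 h at 37C. Luciferase reporter luminescence quantified, with multiplexed CellTiter-Fluor readout for cell viability.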

Measured: Potency

Chain of Androgen receptor (Homo sapiens) (P10275 whole entry, looked up): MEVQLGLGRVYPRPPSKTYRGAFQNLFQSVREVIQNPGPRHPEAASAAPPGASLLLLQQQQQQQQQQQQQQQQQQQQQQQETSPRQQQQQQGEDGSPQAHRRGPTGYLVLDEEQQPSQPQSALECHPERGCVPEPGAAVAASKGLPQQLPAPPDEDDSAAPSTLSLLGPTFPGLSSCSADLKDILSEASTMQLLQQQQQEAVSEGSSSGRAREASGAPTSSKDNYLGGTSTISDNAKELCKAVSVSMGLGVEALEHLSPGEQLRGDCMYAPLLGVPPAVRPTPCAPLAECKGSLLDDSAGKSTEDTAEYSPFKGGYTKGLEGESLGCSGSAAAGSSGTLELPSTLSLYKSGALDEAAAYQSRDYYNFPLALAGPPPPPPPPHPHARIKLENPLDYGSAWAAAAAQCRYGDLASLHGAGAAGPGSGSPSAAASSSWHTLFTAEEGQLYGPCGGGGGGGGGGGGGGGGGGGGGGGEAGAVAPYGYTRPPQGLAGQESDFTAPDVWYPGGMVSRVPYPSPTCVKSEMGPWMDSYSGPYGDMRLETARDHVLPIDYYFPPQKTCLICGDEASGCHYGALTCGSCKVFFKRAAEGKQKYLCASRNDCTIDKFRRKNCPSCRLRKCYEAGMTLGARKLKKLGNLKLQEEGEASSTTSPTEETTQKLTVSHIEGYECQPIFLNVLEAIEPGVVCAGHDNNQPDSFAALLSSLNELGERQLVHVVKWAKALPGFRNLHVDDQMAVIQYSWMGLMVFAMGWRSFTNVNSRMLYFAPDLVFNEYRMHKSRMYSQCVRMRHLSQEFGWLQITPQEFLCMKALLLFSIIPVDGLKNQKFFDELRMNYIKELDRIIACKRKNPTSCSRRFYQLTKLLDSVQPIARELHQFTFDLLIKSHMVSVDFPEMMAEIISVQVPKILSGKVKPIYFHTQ
Chain of Aromatase (Homo sapiens) (P11511 whole entry, looked up): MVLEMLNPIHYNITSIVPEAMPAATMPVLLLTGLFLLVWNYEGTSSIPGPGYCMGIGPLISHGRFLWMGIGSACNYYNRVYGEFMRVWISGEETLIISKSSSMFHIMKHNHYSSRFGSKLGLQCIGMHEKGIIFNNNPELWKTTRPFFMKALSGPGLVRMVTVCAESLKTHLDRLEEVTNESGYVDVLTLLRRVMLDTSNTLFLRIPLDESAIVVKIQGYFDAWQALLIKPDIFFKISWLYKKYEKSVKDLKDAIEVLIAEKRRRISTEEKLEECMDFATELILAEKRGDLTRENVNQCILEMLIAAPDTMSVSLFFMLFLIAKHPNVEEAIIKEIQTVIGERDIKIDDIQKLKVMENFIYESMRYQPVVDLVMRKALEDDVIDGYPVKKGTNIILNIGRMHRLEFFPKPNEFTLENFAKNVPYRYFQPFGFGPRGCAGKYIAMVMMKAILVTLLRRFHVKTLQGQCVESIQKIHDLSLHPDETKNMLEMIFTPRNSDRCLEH
Chain of Estrogen receptor (Homo sapiens) (P03372 whole entry, looked up): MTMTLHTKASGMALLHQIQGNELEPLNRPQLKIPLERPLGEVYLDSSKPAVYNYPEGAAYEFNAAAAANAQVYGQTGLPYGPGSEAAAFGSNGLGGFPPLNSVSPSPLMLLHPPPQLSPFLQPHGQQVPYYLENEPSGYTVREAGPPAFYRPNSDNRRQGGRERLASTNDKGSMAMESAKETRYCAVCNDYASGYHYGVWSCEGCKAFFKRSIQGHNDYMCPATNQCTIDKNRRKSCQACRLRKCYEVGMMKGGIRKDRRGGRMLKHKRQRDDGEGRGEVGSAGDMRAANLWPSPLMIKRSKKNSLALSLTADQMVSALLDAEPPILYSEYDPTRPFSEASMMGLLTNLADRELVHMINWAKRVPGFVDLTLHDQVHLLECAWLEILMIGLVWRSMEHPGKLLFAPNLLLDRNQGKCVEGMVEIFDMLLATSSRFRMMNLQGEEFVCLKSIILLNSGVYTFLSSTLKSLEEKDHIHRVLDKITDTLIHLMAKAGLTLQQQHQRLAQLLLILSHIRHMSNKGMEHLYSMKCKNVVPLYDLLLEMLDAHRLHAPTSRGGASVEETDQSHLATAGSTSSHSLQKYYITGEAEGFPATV

O=c1[nH]cnc2[nH]cc(CN3CCCCC3)c12
not listed: [14] | Aromatase (Homo sapiens) | [15] | [16] | [17] | [18]
inactive: all other assays above

O=C(O)c1ccc(OCCn2ccnc2)cc1
not listed: [9] | [15] | [16] | [17] | [18]
inactive: all other assays above

CN[C@@H]1[C@@H](O)[C@@H](O[C@@H]2[C@@H](O)[C@H](O[C@H]3O[C@H](CN)[C@@H](O)[C@H](O)[C@H]3O)[C@@H](N)C[C@H]2NC(=O)C(O)CN)OC[C@]1(C)O (some centres undefined)
not listed: [15] | [16] | [17] | [18]
inactive: all other assays above

CCCCCCCCCCCCCCCCCCOP(=O)([O-])OC1CC[N+](C)(C)CC1
active: [3] 14.6 µM
not listed: [9] | [14] | [15] | [16] | [17] | [18]
inactive: all other assays above

OC[C@H]1O[C@@H](n2cnc3c2NC=NC[C@H]3O)C[C@@H]1O
not listed: [15] | [16] | [17] | [18]
inactive: all other assays above

O.O=C([O-])CC([S-])C(=O)[O-].[Au+].[Na+].[Na+] (centres undefined)
not listed: [7] | [15] | [16] | [17] | [18]
inactive: all other assays above

COCC1=C(C(=O)OC(C)OC(=O)OC(C)C)N2C(=O)[C@@H](NC(=O)/C(=N\OC)c3csc(N)n3)[C@H]2SC1 (some centres undefined)
2.37 µM (active) and inactive: [2]
1.06 µM (active) and inactive: [3]
not listed: [15] | [16] | [17] | [18]
inactive: all other assays above

CO/N=C(\C(=O)N[C@@H]1C(=O)N2C(C(=O)O)=C(CSc3nnnn3C)CS[C@H]12)c1csc(N)n1
not listed: [9] | [15] | [16] | [17] | [18]
inactive: all other assays above

Cc1cccc(C)c1N(CCCc1cccnc1)C(=O)C(C)N (centres undefined)
active: Aromatase (Homo sapiens) 5.96 µM
not listed: [7] | [9]
inactive: all other assays above

CC1(C)S[C@@H]2[C@H](NC(=O)Cc3ccccc3)C(=O)N2[C@H]1C(=O)O
not listed: [7] | [8] | [15] | [16] | [17] | [18]
inactive: all other assays above

CCCC1C(=O)N2C(N(C)C)=Nc3ccc(C)cc3N2C1=O (centres undefined)
not listed: [9] | [10] | [11] | [12] | [15] | [16] | [17] | [18]
inactive: all other assays above

CC1(C)C(\C=C/C=C\C=C/C=C2/N(CCCCS(=O)(=O)O)c3ccc4ccccc4c3C2(C)C)=[N+](CCCCS(=O)(=O)[O-])c2ccc3ccccc3c21
active: [2] 26.6 µM | [3] 29.8 µM | [7] 0.841 µM
not listed: [5] | [6] | [12] | [13] | [16] | [18]
inactive: all other assays above

Nc1nc2[nH]cc(CCc3ccc(C(=O)N[C@@H](CCC(=O)O)C(=O)O)cc3)c2c(=O)[nH]1
active: [2] 0.0119 µM | [3] 0.0106 µM
not listed: [9] | [14] | [15] | [16] | [17] | [18]
inactive: all other assays above

CCCCCCCCCCCCCCCCCC[N+](C)(C)CCC[Si](OC)(OC)OC
active: [2] 18.8 µM | [3] 10.6 µM | [10] 23.9 µM [activator] | [11] 5.96 µM
not listed: [6] | [15] | [16] | [17] | [18]
inactive: all other assays above
